Hit rate of the full screen: of about 1,200 compounds, fewer than 10 were called active.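 Rule for the calls: active = inhibition reaching a set limit at one or more tested concentrations; inactive = inhibition under that limit at every dose.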 The list is a sample of the results. Entries with a potency or affinity are not part of this list.
Assay: RAM pathway signaling blockade in S. cerevisiae – dose response (AID 1307);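 note: 0% = DMSO vehicle wells and 100% = 10 µM 1-NA-PP1 control; higher inhibition means more yeast growth since RAM block rescues cells from 5-FOA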
Conditions: S. cerevisiae RAM network URA3 reporter, 5-FOA growth OD615, active compounds read high, yeast express analog-sensitive mutant Cbk1 kinase; at 100 µM unless noted

Max inhibition, inactive:
COc1ccc(C(=O)NNC(=O)C(Cc2ccc(O)cc2)NC(=O)c2ccccc2NC(=O)c2ccc(OC)cc2)cc1 (centres undefined) 3.19%
COC(=O)[C@H](Cc1ccccc1)NC(=O)[C@@]1(C)C[C@@H]1[C@@H](NC(=O)OCc1ccccc1)c1ccccc1 5.9%
O=C(CCC(=O)c1ccc(Oc2ccccc2)cc1)Nc1cccc(Cl)c1Cl 3.23% [at 25 µM]
COc1cccc(/C=C(/C(=O)OCC(=O)NC2CCCC(C)C2C)c2ccccc2)c1 (centres undefined) 7.65% [at 50 µM]
Cc1ccc(C(=O)C(OC(=O)CCC(=O)Nc2cccc(C)c2)c2ccccc2)cc1 (centres undefined) 5.19%
CCOC(=O)c1ccc(COC(=O)c2ccc3c(c2)-c2ccccc2C3=O)cc1 5.23% [at 25 µM]
CCOC(=O)C1CCN(S(=O)(=O)C(F)(F)c2nc3ccccc3s2)CC1 2.1% [at 0.391 µM]
Clc1ccc(-c2nnc(CSc3nnc(-c4cccs4)o3)o2)cc1 2.52% [at 3.125 µM]
CCSC1=N/C(=C/c2ccsc2)C(=O)N1c1ccccc1 3.18%
CCCNC(=O)c1ccccc1NC(=O)c1ccc(CSc2ccccc2)cc1 5.46% [at 50 µM]
Cc1ccc(C2=NN(Cc3nnc(-c4ccccc4)o3)C(=O)SC2)cc1 3.29%
O=C(NCc1ccccc1)c1ccc(S(=O)(=O)N2CCCc3ccccc32)cc1 2.24%
O=[N+]([O-])c1ccc(N/N=C/c2sc(N3CCOCC3)nc2-c2ccccc2)c(S(=O)(=O)Nc2ccc(Cl)cc2)c1 8.74%
CN(C)S(=O)(=O)c1ccc2[nH]cc(/C=C/c3nc4ccccc4c(=O)n3-c3ccccc3)c2c1 10.9%
CN(C)c1nc(SCCOC(=O)COc2ccc(Cl)cc2Cl)nc(N(C)C)n1 1.44% [at 0.782 µM]
O=C(c1cccs1)n1nc(-c2ccc(Cl)cc2)nc1NCc1ccco1 2.48%
O=C(C(Sc1ccccc1)c1ccccc1)N1CCN(c2ccccc2)CC1 (centres undefined) 2.99% [at 3.125 µM]
CCOC(=O)c1c(NC(=S)Nc2ccc(OC)cc2)sc2c1CCCCC2 3.37% [at 1.563 µM]
O=C(/C=C/c1ccc(-c2ccccc2)o1)c1ccccc1 5.06%
O=C(Cn1cc(C(=O)c2ccco2)c2ccccc21)NC1CCCCC1 3.76% [at 0.391 µM]
O=C1CCC(/C=C/c2ccccc2)=NN1Cc1ccc(Cl)c(Cl)c1 3.06%
C=CCO/N=C(/C)c1c(O)c(CC)c(-c2ccccc2)n(-c2ccccc2)c1=O 2.56% [at 0.391 µM]
CCOC(=O)c1cccc(NC(=O)CSc2nnc(COc3ccccc3C)o2)c1 2.04% [at 50 µM]
Cc1c(NC(=S)NC(=O)Cc2ccccc2)cccc1C(=O)O 2.43% [at 0.196 µM]
COc1cc(NC(=O)c2ccc3c(c2)OCO3)c2ncccc2c1 4.22%
C/C(=N\OC(=O)c1ccc(OC(C)C)cc1)c1ccc(C)c(C)c1 3.12%
Cc1ccc(N(CCCCN2C(=O)c3ccccc3C2=O)C(=O)c2cccs2)cc1 4.25%
Cc1ccc(S(=O)(=O)N2c3cc(C)ccc3OCC2C(C)(C)C)cc1 (centres undefined) 3.04%
COc1ccc(C(=O)COC(=O)C(CCSC)NS(=O)(=O)c2ccc(Cl)cc2)cc1 (centres undefined) 2.78% [at 25 µM]
COCCn1c(=NC(=O)c2sc3ccccc3c2Cl)sc2cc(S(N)(=O)=O)ccc21 4.98% [at 50 µM]
CCOc1ccc(/C=C2/SC(=S)N(C(C(=O)O)c3ccccc3)C2=O)cc1OCC (centres undefined) 3.65%
Cc1ccc(-n2c(SCC(=O)N3CCCc4ccccc43)nnc2-c2cccnc2)c(C)c1 3.12% [at 50 µM]
O=C(O)c1cc(Sc2ccc(Br)cc2)nc2ccccc12 4.44% [at 50 µM]
CCCCc1ccc(N=N/C(C(=O)Nc2ccccc2OC)=C(/C)O)cc1 4.87% [at 50 µM]
O=C(COC(=O)CCN1C(=O)/C(=C\C=C\c2ccccc2)SC1=S)Nc1ccc(Br)cc1 9.41%
O=C(Nc1ccn(Cc2cccc3ccccc23)n1)c1cccnc1 3.63%
CCN(CC)S(=O)(=O)c1cccc(-c2nnc(SCCCC(=O)c3ccccc3)o2)c1 3.65%
O/N=C/c1cc(Br)ccc1OCc1cccc(F)c1 1.58% [at 0.196 µM]
COC(=O)c1scc(C)c1N/N=C(\C)c1ccc(F)cc1F 8.43%
CCCc1nn(C)c(C(=O)Nc2ccc(C(C)(C)C)cc2)c1Cl 3.4%
CCCCOn1c(C)c(C(=O)OCC)c2c3no[n+]([O-])c3ccc21 2.31%
O=C(NCc1ccc2c(c1)OCO2)c1cc(-c2ccccn2)nc2ccccc12 4.19% [at 3.125 µM]
CC(C)(CNC(=S)NCCc1ccccc1)CNC(=S)NCCc1ccccc1 4.96%
CCOC(=O)C(C)Sc1cc(CS(=O)(=O)c2ccccc2)nc(-c2ccccc2)n1 (centres undefined) 5.53%
CCN(CC)S(=O)(=O)c1cc(NS(=O)(=O)c2c(Cl)cccc2Cl)ccc1C 3.03% [at 50 µM]
Cc1ccccc1-c1nnn(CC(=O)Nc2ccc3c(c2)OCCO3)n1 4.6%
O=C(O)CCN1C(=O)/C(=C/c2cn(-c3ccccc3)nc2-c2cccs2)SC1=S 5.53%
COc1ccc(C(=O)/C=C/c2ccc(OC)c(COc3ccc(F)cc3)c2)cc1 5.41%
CC(CCc1ccccc1)NC(=O)CNC(=S)N(Cc1cccs1)C1CCCC1 (centres undefined) 3.28%
COc1ccc(-c2ccc(-c3noc(-c4cccc(OC)c4)n3)c(OC)n2)cc1 4.12%
CC1(C)CC(C(CCN(Cc2ccccc2)C(=O)c2ccco2)c2ccc(F)cc2)CCO1 (centres undefined) 4.56% [at 50 µM]
C=C(C)COc1ccc(-c2[nH]ncc2Oc2ccccc2OCC)c(O)c1 3.4%
CCOC(=O)c1sc(-c2ccccc2)cc1NC(=O)c1ccc(S(=O)(=O)N(CCOC)CCOC)cc1 1.69% [at 12.5 µM]
O=C1Nc2ccccc2/C1=N\N=C\C1=C(N2CCOCC2)C(=C\c2ccccc2)/CC1 19.6%
O=S(=O)(Nc1nc2ccccc2nc1Nc1ccc2c(c1)OCCO2)c1cccs1 5.19%
Cc1cc(C)c(C)c(S(=O)(=O)N2CCC(C(=O)OCC(=O)N3c4ccccc4NC(=O)C3(C)C)CC2)c1C 4.49%
CCOC(=O)c1ccc(NC(=O)Nc2ccc3c4c(cccc24)C(=O)N3CC)cc1 3.19%
CC(C)c1ccc(CNc2cc(N3CCCC3)ccc2[N+](=O)[O-])cc1 5.27%
CCCCc1ccc(-c2csc(/C(C#N)=C\c3ccc(C)o3)n2)cc1 5.43%
O=C(CN(Cc1cccs1)C(=O)CSc1nnc(COc2ccccc2)o1)NC1CCCC1 3.76%
COc1ccc(/C=C2\SC(=O)N(CCC(=O)Nc3ccccc3)C2=O)cc1OC 3.41%
Cc1cc2c(C)ccc(C)c2nc1SCC(=O)c1cccs1 5.59% [at 25 µM]
COc1ccc(O[C@H]2C=C[C@@H](c3ccccc3)O[C@@H]2CO/N=C(\C)CCC(=O)OC[C@H]2O[C@H](c3ccccc3)C=C[C@@H]2Oc2ccc(OC)cc2)cc1 6.56%
Cc1ccc(S(=O)(=O)N2CCC(=O)N(C(COCc3cccc(C(F)(F)F)c3)C(C)C)CC2)cc1 (centres undefined) 2.65% [at 0.782 µM]
CCOC(=O)c1c(NC(=O)CSc2nnc(-c3ccco3)o2)sc(C)c1C 4.63% [at 0.391 µM]
CCOC(=O)c1cc(C(C)C)sc1NC(=O)COC(=O)CCS(=O)(=O)c1ccccc1 3.24% [at 50 µM]
Cc1c(N=Nc2ccc(N(C)C)cc2)c(=O)n(-c2ccccc2)n1C 20.4%
COc1ccc(N(CC(=O)NCCSCc2ccco2)S(=O)(=O)c2ccc(C)cc2)cc1 4.74% [at 50 µM]
Cc1ccc(N=C(NOCc2ccc(Cl)cc2Cl)c2nonc2N)c(C)c1 5.27%
CCOC(=O)c1sc(NC(=O)CSc2nnc(-c3ccc(OC)cc3)n2CCOC)nc1C 1.33% [at 0.782 µM]
CCC(=O)NC(=S)Nc1ccc(NC(=S)NC(=O)c2ccccc2)cc1 5.34% [at 50 µM]
O=C(CSc1nnc(-c2ccccc2Br)o1)N1CCc2ccccc2C1 2.54%
N#Cc1ccsc1NC(=O)COC(=O)CCCSc1nc2ccccc2s1 2.77% [at 50 µM]
O=C(/C=C/c1cccc([N+](=O)[O-])c1)NCCSCc1ccccc1Cl 1.79% [at 6.25 µM]
Clc1ccc(CSc2nnc(/C=C/c3ccccc3)o2)cc1 2.78% [at 25 µM]
CCSc1ccc(-c2nn(-c3ccccc3)cc2/C=C(/C#N)C(=O)NCCCOC)cc1 13%
CCOC(=O)c1c(-c2cccs2)csc1NC(=O)COC(=O)c1c(C)noc1C 4.68%
Cc1ccc(NC2=Nc3ccccc3N3C2=Nc2c(c(C)nn2-c2ccccc2)C3c2ccc(O)c(O)c2)cc1 (centres undefined) 6.97%
COc1ccc(C(=O)CSc2nc(C(C)(C)C)nc3ccccc23)cc1 2.25% [at 1.563 µM]

Reference: PubChem BioAssay AID1307 (SRMLSC, 2008)
